# Only some compounds are listed: those with a hit (about 4.7% of all), similar ones and a draw of the others.
# ATXN2 expr inh: reduces ATXN2 reporter expression in HEK-293 cells. HEK-293 ATXN2-luciferase reporter, luminescence, 24 h. Potency, µM (titrated, usually from 57 µM), for inactives: at the highest dose activity change, negative = inhibition, usual class: inhibitors. hit rate 0.72% among 360,000. AID 1745845; note: potency is the fitted concentration of half-maximal effect; % is set by controls: 0 for no effect and ±100 for the full control effect; nearly all actives have a fitted effect of over 55% in size
#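 ATXN2-luciferase reporter cells (luciferase flanked by upstream and downstream ATXN2 gene portions) were treated 24 h at 37 °C with compounds at up to 57 uM. SteadyGlo luminescence gave expression; GF-AFC fluorescence gave viability.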
# DRD3 agonist: activates the human D3 dopamine receptor. hit rate 0.58% among 410,000. max activation, %. P35462. D3R DiscoveRx beta-arrestin cells, luminescence, 90 min; in the data active = max activation above about 30%; note: 0% is about no effect
# Target sequence (P35462 whole entry, looked up): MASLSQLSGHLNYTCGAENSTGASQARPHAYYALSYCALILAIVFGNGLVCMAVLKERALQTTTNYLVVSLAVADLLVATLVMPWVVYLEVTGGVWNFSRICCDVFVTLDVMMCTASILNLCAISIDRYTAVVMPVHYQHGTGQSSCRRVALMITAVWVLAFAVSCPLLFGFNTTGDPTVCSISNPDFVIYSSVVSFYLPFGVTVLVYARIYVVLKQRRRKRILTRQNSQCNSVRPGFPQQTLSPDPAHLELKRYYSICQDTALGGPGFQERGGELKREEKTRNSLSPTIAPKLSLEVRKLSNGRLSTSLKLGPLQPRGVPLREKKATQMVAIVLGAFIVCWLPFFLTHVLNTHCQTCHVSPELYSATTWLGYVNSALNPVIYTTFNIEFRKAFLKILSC
#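 Agonist mode: compounds and dopamine controls were applied to plated cells for 90 min at 37 degrees C after an overnight attachment at 1500 cells/well. Luminescent read-out followed 30 - 60 minutes at room temperature with DiscoveRx detection reagent.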
# HepG2 viability: counter-screen for TGF-b inhibitors: cytotoxicity in HepG2 cells | Potency, µM (series often up to 46.1 µM), without a hit: at the highest dose activity change, negative = cytotoxicity, actives largely listed as cytotoxic | AID 588856 | hit rate 0.76% among 410,000 | HepG2 CAGA-GFP viability, ATP luminescence, 18 h; note: potency is the fitted concentration of half-maximal effect
#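 CellTiter-Glo luminescence gave cytotoxicity after 18 hours at 37 degrees C. The cells were HepG2 CAGA-GFP in 1% FBS DMEM, stimulated with 500 pg/mL TGF-beta after compound addition. %Activity was normalised to no-cell wells (complete cell-killing) and DMSO (no toxicity), and curves were fitted and classified.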
# D3 antag: D3 dopamine receptor (human) antagonism | AID 652054 | P35462 | max response, negative = inhibition, % | D3R cells, DiscoveRx beta-arrestin luminescence, antagonist mode; stronger effect = lower value | hit rate 2.5% among 360,000; in the data active = max response below about -50%; inconclusive = no clear call, values can overlap the other calls; note: % is set by controls: 0 for no effect and ±100 for the full control effect
#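 Cells plated overnight at 1500 cells/well, then exposed to library compounds with dopamine controls for 90 minutes at 37 degrees C. DiscoveRx reagent added for 30–60 minutes at room temperature; luminescence read, quantitative HTS format.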
# TGFb SMAD3 inh: TGF-b pathway inhibition; hit rate 1.2% among 410,000; AID 588855; Potency, µM (titrated, usually from 46.1 µM), without a hit: at the highest dose activity, negative = inhibition, hits mostly inhibitors; HepG2 CAGA-GFP TGF-b/SMAD3 reporter, GFP fluorescence, 18 h; TGF-beta stimulated, 500 pg/mL final; note: potency is the fitted concentration of half-maximal effect; % is set by controls: 0 for no effect and ±100 for the full control effect; nearly all actives have a fitted effect of over 65% in size
#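 HEPG2 CAGA-GFP cells (1000/well, DMEM with 1% FBS) were pre-incubated 2 h at 37 degrees C, given compound by pin tool, then stimulated with TGF-beta at 500 pg/mL final for 18 h before per-cell GFP fluorescence imaging.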
# S2 tox: viability counter-screen for ATXN expression inhibitors. Potency, µM (titrated, usually from 56.7 µM), actives largely listed as cytotoxic. S2 cells (HEK-293 line with an ATXN2-luciferase reporter) viability, CellTiter-Fluor protease fluorescence, 24 h. hit rate 0.49% among 400,000; note: potency is the fitted concentration of half-maximal effect; nearly all actives have a fitted effect of over 40% in size
# * hit, by the source's call; i = inactive; ? = inconclusive; / = no result shown; ! = not active in a repeat; [ ] = another dose, or the depositor's remark. Unless noted, calls come from the whole dose curve; as a rule, active = well fitted curve in the direction sought with a large enough effect; inconclusive = small, poorly fitted or top-dose-only effect, or another doubt; inactive = no such curve, though single readings can be large; an effect the other way counts as inactive or inconclusive.
SMILES,ATXN2 expr inh,DRD3 agonist,HepG2 viability,D3 antag,TGFb SMAD3 inh,S2 tox
C/C=C/c1cc(CN2CCN(c3ccccc3)CC2)c(O)c(OC)c1,118%,-20,-33%,-98*,-12%,i
Cc1cc(C)cc(Nc2nc3ccccc3n3cnnc23)c1,9%,-3,-40%,/,-10%,i
Cc1nc(NC2=NCN(CCCN3CCOCC3)CN2)nc2c(C)cccc12,?,-2,-25%,1,16µM*,?
Cc1ccc(NC(=O)C2CCN(c3nc4ccccc4nc3C(F)(F)F)CC2)cc1C,3%,0,-1%,/,-29%,i
Cc1ccc(C2NC(=O)c3c(sc4c3CCN(C)C4)N2)s1 (centres undefined),29%,-25,-13%,-55*,6%,i
N#Cc1ccc(C(=O)Nc2ccc3c(c2)N(C2CCCC2)C(=O)c2ccccc2S3)cc1,-1%,-8,-8%,/,5.6µM*,i
CCCCn1nnnc1C(C1CC1)N1CCN(C/C=C/c2ccccc2)CC1 (centres undefined),-17%,-13,-5%,-137*,?,i
CCOc1cc(/C=C/c2ccc3cccc([N+](=O)[O-])c3n2)ccc1OCC(=O)N(C)C,?,-6,-30%,1,2%,?
CC(C)OC(=O)[C@H](C)N[P@](=O)(OC[C@H]1O[C@@H](n2ccc(=O)[nH]c2=O)[C@](C)(F)[C@H]1O)Oc1ccccc1,-7%,/,/,/,/,/
COc1ccccc1NC(=O)C(=O)Nc1ccccn1,60%,-4,0%,-84*,?,i
CC(C)C[C@H]1CNC(=S)N1CC1CCCN1C[C@H](CC(C)C)N1C[C@H](Cc2ccc(O)cc2)N(CC2CCCCCC2)C1=S (some centres undefined),?,-7,-54%,24,?,?
CCOc1ccccc1N1CCN(Cc2cn[nH]c2-c2ccc(F)cc2)CC1,-12%,-17,-12%,-84*,-17%,i
COc1cc(/C=N/NC(N)=S)ccc1OC(=O)c1ccc(C)cc1,-9%,-7,-16%,?,-4%,i
Cc1nc2c(C(=O)NCCc3ccc(Cl)cc3)cnn2c(C)c1Cc1c(F)cccc1Cl,/,-14,-8%,/,-20%,/
Oc1ccc(/C=N/Nc2nc(-c3cccnc3)nc3ccccc23)c(O)c1,-19%,17,-42%,31,?,i
O=C1[C@H](Oc2ccccc2)[C@@H](c2ccncc2)N1c1ccncc1,10%,13,-3%,9,-8%,i
CCNC(=S)NNC(=O)c1cc(-c2ccc(OC)cc2)nc2ccccc12,-28%,2,7.9µM*,-6,-3%,i
O=C1C(Cl)=C(NC(=O)c2ccccc2)C(=O)C(Cl)=C1NC(=O)c1ccccc1,?,-37,-31%,-71*,11µM*,?
CCCCN(C)C(=O)c1ccc(Nc2nc(C(N)Cc3ccccc3)cs2)nc1 (centres undefined),?,-5,-94%,-24,?,?
COc1ccc(OC)c(NC(=O)CSc2c3c(nc4ccccc24)CCCC3)c1,?,-10,13µM*,/,?,/
O=C(Nc1ccc(NC(=O)c2ccc([N+](=O)[O-])o2)cc1Cl)c1ccco1,1%,3,-27%,-6,9%,i
COc1ccccc1C(NC(=O)C1CCN(CCc2ccc(Br)cc2)CC1)c1ccccn1 (centres undefined),-17%,-14,-25%,?,-6%,i
FCCCOc1ccc(/C=N/OCc2ccc(Cl)cc2)cc1,0%,0,12%,14,-11%,i
Cc1ccc(-c2nnc(Nc3cccc(O)c3)c3ccccc23)cc1S(=O)(=O)N1CCN(C)CC1,-10%,-7,0%,/,-22%,?
c1ccc(COCCN2CCN(CCOCc3ccccc3)CC2)cc1,0%,5,-39%,-69*,7%,i
SMILES,ATXN2 expr inh,DRD3 agonist,HepG2 viability,D3 antag,TGFb SMAD3 inh,S2 tox
COc1ccc(C)cc1NS(=O)(=O)c1ccc(NC(=O)CN(c2cc([N+](=O)[O-])ccc2C)S(C)(=O)=O)cc1,-24%,0,6%,0,?,i
COc1ccccc1-c1nc(SCc2ccccn2)n[nH]1,58%,-2,13µM*,-21,0%,i
O=S(Cc1ccc(Cl)cc1)c1ccccc1 (centres undefined),60%,66*,1%,6,24%,i
Cc1ccc(C)c(N2CCN(C(=O)C3CCN(c4nc(C)cc(C)n4)CC3)CC2)c1,-12%,18,-18%,110,-26%,i
Cc1cccc(Cn2c(SCc3ccc(C(=O)NCCc4ccccc4)cc3)nc3ccncc32)c1,-29%,-25,-52%,/,7.9µM*,?
COc1ccc(Nc2ccnc3ccccc23)cc1,19%,-7,-16%,-21,-1%,i
Cc1ccc(Cn2ncc(Cl)c(Cl)c2=O)cc1,?,-10,-115%,?,?,/
Cc1ncc(-c2ccnc(Nc3ccc(S(C)(=O)=O)cc3)n2)n1C(C)C,3.4µM*,/,/,/,/,/
O=C1Nc2cc(C(=O)NCCN3CCCCCC3)ccc2S/C1=C\c1ccccc1,/,-4,14µM*,-27,?,?
Cn1ccnc1/C(=N\NC(=O)c1ccccc1)c1cccc([N+](=O)[O-])c1,-25%,-19,-20%,-19,-14%,i
CCc1ccccc1NC(=O)CSc1nc2c(oc3ccccc32)c(=O)n1C,2%,8,-20%,/,-19%,?
COc1cc(CC(=O)OCC(=O)Nc2sccc2C(N)=O)cc(OC)c1OC,-15%,32*,-25%,51,-10%,i
O=C(Nc1ccc(F)c(F)c1)c1cnn2c1NC(=C1CC1)C=C2C(F)(F)F,/,/,20%,/,16%,/
N#Cc1ccc(S(=O)(=O)N2CCN(c3nc(-c4cccs4)nc4ccccc34)CC2)cc1,/,/,11%,/,7%,/
COc1cc(OC)c(NC(=O)c2c3c(nc4ccccc24)C(=O)N(C2CCCCC2)C3)cc1Cl,/,-18,-2%,/,2%,/
CCN(CC)CCCNC(=O)c1ccc2c(Cl)c3c(nc2c1)CCCC3,28µM*,-13,1.6µM*!,-7,13µM*,20µM*!
C(=C1c2ccccc2Oc2ccccc21)c1ccccc1,/,/,0%,/,0%,/
CC1(C(=O)Nc2cnc3ccccc3c2)CCN1CCc1ccccc1 (centres undefined),?,-2,-25%,0,?,i
COc1ccc(OC)c(-n2c(SCC(N)=O)nnc2-c2c[nH]c3ccccc23)c1,2%,-2,1%,15,-6%,i
